Here are results for 56 compounds from PubChem BioAssay AID540313 (Sanford-Burnham Center for Chemical Genomics, 2011).

The whole screen tested about 2,500 compounds, of which fewer than 10 were called active.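 How the source made its calls: active means inhibition of at least 30% at 20 µM; inactive means the rest.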 Not all results are given here.

The assay in a line: colorimetric readout interference by compounds, confirmation, artefact control for Scp-1 inhibitor project, biochemical, single concentration (AID 540313).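 Further: compounds added after enzyme reaction finished so only phosphate colour detection is probed; plate controls were DMSO wells with completed Scp-1 reaction for no effect and substrate wells lacking enzyme for full effect.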 The note with it: Colorimetric interference counterscreen, malachite green absorbance 630 nm; at 20 µM; active compounds read high. On the technique in general: A counterscreen serves to expose hits that act by an unwanted route or on another target.
As to `O=c1c2cc(-c3ccccc3)sc2nc2n1N=C(c1cccs1)CS2`, the apparent inhibition (interference) is -15.6% (inactive).

On to `O=C(c1ccc(CS(=O)(=O)c2ccccc2)o1)N1CCN(c2ccccc2)CC1`, for which the apparent inhibition (interference) is -14.5% (inactive).

`Cc1ccc(C(=O)NNC(=O)c2cc3cc4ccccc4nc3s2)cc1`: the apparent inhibition (interference) is -12.3% (inactive).

`N#CC1=C(SCc2ccccc2)NC(=O)C(C#N)C12CCCC2` (stereo unspecified): the apparent inhibition (interference) was -3.5% (inactive).

Consider `COc1cccc2sc(N(CCCN(C)C)C(=O)C(c3ccccc3)c3ccccc3)nc12`, for which the apparent inhibition (interference) is -9.56% (inactive).

As for `CN(c1ccccc1)S(=O)(=O)c1ccc(Cl)c(C(=O)OCC(=O)NCc2ccco2)c1`, the apparent inhibition (interference) was -22.8% (inactive).

On to `Nn1cnnc1N/N=C/c1cc([N+](=O)[O-])c(Cl)cc1Cl`, for which the apparent inhibition (interference) was 2.55% (inactive).

Take `O=C(COC(=O)/C=C/c1ccc(Br)o1)Nc1cccc(S(=O)(=O)N2CCOCC2)c1`: the apparent inhibition (interference) is -18.6% (inactive).

For `Cc1nnc(SCC(=O)Nc2ccc(S(=O)(=O)Nc3ccc(Cl)nn3)cc2)s1`, the apparent inhibition (interference) was -18.9% (inactive).

`O=C(COC(=O)CCC(=O)c1cccs1)NCc1ccco1`: the apparent inhibition (interference) was -8.73% (inactive).

With `COCCCNc1nc2ccccc2nc1NS(=O)(=O)c1ccc(F)cc1`, the apparent inhibition (interference) was -12.6% (inactive).

Turning to `O=S(=O)(Nc1ccccc1Cl)c1cccc2nsnc12`, the apparent inhibition (interference) was -11.2% (inactive).

As for `CC(NC(=O)CC1SC(N)=NC1=O)c1ccccc1` (stereo unspecified), the apparent inhibition (interference) was -25.2% (inactive).

For the compound `O=C(O)c1ccc(N/N=C/c2ccc3ncccc3c2)cc1`, the apparent inhibition (interference) was -19.2% (inactive).

In the case of `ON=C1/C(=N\O)CC2(C/C1=N/O)OCCO2`, the apparent inhibition (interference) is -6.8% (inactive).

Take `O=C(Nc1cc(S(=O)(=O)N2CCCCC2)ccc1Cl)C1COc2ccccc2O1` (stereo unspecified): the apparent inhibition (interference) is -8.46% (inactive).

Regarding `Cc1nn(-c2cc(Cl)ccc2N)c(=O)c2ccccc12`, the apparent inhibition (interference) is -5.43% (inactive).

For the compound `Cc1ccc(CN2CCN(c3ccccc3Cl)CC2)o1`, the apparent inhibition (interference) was -14.5% (inactive).

On to `CN(CC(=O)Nc1cccc(F)c1)C(=O)C1CC(=O)N(CCc2ccccc2)C1` (stereo unspecified), for which the apparent inhibition (interference) is -6.79% (inactive).

Regarding `COc1ccc(NC(=O)N(C)C[C@H]2Oc3ccc(NC(=O)C4CC4)cc3C(=O)N([C@H](C)CO)C[C@@H]2C)cc1`, the apparent inhibition (interference) was -15.3% (inactive).

On to `COc1ccc(Cl)cc1C=CC=NNC(=O)c1ccncc1`, for which the apparent inhibition (interference) is -8.46% (inactive).

On to `Cc1ccc(S(=O)(=O)Nc2ccc3c(c2)C(=O)N([C@H](C)CO)C[C@@H](C)[C@@H](CN(C)C(=O)Nc2cccc4ccccc24)O3)cc1`, for which the apparent inhibition (interference) was -13.6% (inactive).

As for `C=C1c2cccc(OC)c2O[C@H](C(=O)OCC)[C@@H]1CCCCCC`, the apparent inhibition (interference) is -7.63% (inactive).

As for `COc1cccc(CNS(=O)(=O)c2csc(C(N)=O)c2)c1`, the apparent inhibition (interference) is -12.8% (inactive).

Turning to `O=C(Nc1cccc(F)c1)[C@@H]1CCCN1`, the apparent inhibition (interference) was -5.98% (inactive).

`O=C(c1ccc2c(c1)OCO2)N1CCNc2ccccc2C1`: the apparent inhibition (interference) is -25.4% (inactive).

`C[C@H](CO)N1C[C@H](C)[C@H](CN(C)C(=O)Nc2ccc(C(F)(F)F)cc2)Oc2c(NC(=O)c3ccncc3)cccc2C1=O`: the apparent inhibition (interference) is -21.4% (inactive).

Turning to `Cc1ccccc1NC(=O)CN1C(=O)N/C(=C\c2cccn2-c2cccc(C(=O)O)c2)C1=O`, the apparent inhibition (interference) is 6.13% (inactive).

In the case of `N#Cc1c(-c2cccs2)nc(SCC(=O)c2ccc(Br)cc2)[nH]c1=O`, the apparent inhibition (interference) is -20.8% (inactive).

Regarding `O=C(NNC(=O)c1ccc2ccccc2c1)c1ccc(Cl)cc1`, the apparent inhibition (interference) was -9.26% (inactive).

Turning to `N#Cc1ccc(C(=O)Nc2cccc3cccnc23)c(F)c1`, the apparent inhibition (interference) is -4.88% (inactive).

Turning to `Cc1ccc(S(=O)(=O)Nc2nc(C)cc(-n3nc(C)cc3C)n2)cc1`, the apparent inhibition (interference) is -5.43% (inactive).

Take `O=C(CN1CCN(S(=O)(=O)/C=C/c2ccccc2)CC1)NC(=O)NCc1ccco1`: the apparent inhibition (interference) was -17.5% (inactive).

With `Cc1ccc(Cc2nnc(SCC(=O)Nc3ccc(C)cc3C)[nH]c2=O)cc1`, the apparent inhibition (interference) was -12.9% (inactive).

As for `O=C(Cn1cc(/C=N/NC(=O)c2cccc(C(F)(F)F)c2)c2ccccc21)Nc1ccc(F)cc1`, the apparent inhibition (interference) was -10.9% (inactive).

`CC1=NNC(=O)C1CCC(=O)N/N=C\c1cccc(Cl)c1` (stereo unspecified): the apparent inhibition (interference) is -21.4% (inactive).

For `CCCc1nc(-c2cc3cc(C)ccc3[nH]c2=O)no1`, the apparent inhibition (interference) is -14% (inactive).

In the case of `COc1cccc(NC(C)=[N+](C)CCNS(=O)(=O)c2ccc(Cl)cc2)c1`, the apparent inhibition (interference) is -6.24% (inactive).

With `Cc1ccc(N=Cc2c(O)n(-c3nccs3)c(=O)c3ccccc23)c(C)c1`, the apparent inhibition (interference) is -22.5% (inactive).

With `O=C(CN1CCN(c2ccc(Cl)cc2)CC1)c1ccccc1`, the apparent inhibition (interference) is -14.5% (inactive).

Turning to `O=C(Cn1nnc(-c2ccc3c(c2)OCO3)n1)NCc1ccco1`, the apparent inhibition (interference) is -12% (inactive).

On to `Cc1cc(/C=C2\SC(=O)N(C)C2=O)c(C)n1-c1cccc(C(=O)O)c1`, for which the apparent inhibition (interference) is -18.6% (inactive).

`Cc1c(CCC(=O)O)c(=O)oc2c(C)c(OCc3ccccc3Cl)ccc12`: the apparent inhibition (interference) was -5.7% (inactive).

For the compound `COc1ccc2[nH]c3c(C)c4cc[n+](C)cc4c(C)c3c2c1`, the apparent inhibition (interference) is -5.15% (inactive).

Turning to `NC(=O)NC(=O)CSc1nc2cc([N+](=O)[O-])ccc2n1-c1cccc(C(F)(F)F)c1`, the apparent inhibition (interference) was -5.7% (inactive).

Regarding `CCOc1ccccc1/C=c1\sc2nc(-c3ccco3)nn2c1=O`, the apparent inhibition (interference) is -22.1% (inactive).

Regarding `Cc1ccc(/C=C/C(=O)Nc2ccc([N+](=O)[O-])c(NC(=O)/C=C/c3ccc(C)o3)c2)o1`, the apparent inhibition (interference) was 2.53% (inactive).

For the compound `COc1ccc(OC)c(NC(=O)CSc2nc(-c3ccccc3)cc(=O)[nH]2)c1`, the apparent inhibition (interference) is -14.8% (inactive).

`COc1ccc(OCC(=O)NNC(=O)c2ccc(-c3ccccc3)cc2)cc1`: the apparent inhibition (interference) was -11.5% (inactive).

As for `Cc1c([N+](=O)[O-])c(N)nn1C`, the apparent inhibition (interference) was 2.28% (inactive).

As for `O=C1NN(c2ccccc2)C(=O)/C1=C/c1ccc(-c2cccc(C(=O)O)c2)o1`, the apparent inhibition (interference) was 0.06% (inactive).

Regarding `COc1ccc(/C=C/C(=O)OCC(=O)NC2CCCCCC2)cc1OC`, the apparent inhibition (interference) is 5.86% (inactive).

`Cc1ccc(CCCOC(=O)C[N+]2(C)CCCC2)cc1`: the apparent inhibition (interference) was -20% (inactive).

Consider `Cc1c(CCC(=O)O)c(=O)oc2cc(OCc3ccc(Br)cc3)ccc12`, for which the apparent inhibition (interference) is -11.7% (inactive).

As for `CC1CCN(c2ccc(S(=O)(=O)Nc3cc(C(=O)O)cc(C(=O)O)c3)cc2[N+](=O)[O-])CC1`, the apparent inhibition (interference) was -19.7% (inactive).

With `CC(=O)Nc1ccc(N2C(=O)CCC2=O)cc1C`, the apparent inhibition (interference) was -12.9% (inactive).
